# According to PubChem BioAssay (EPA / NIEHS):
# Several values for one entry are separate records, joined by “and”; a condition that tells them apart may be missing. Identical values can stand only once. Some structures have more than one record in an assay (separate samples or runs), and their calls can disagree. Activity calls are given as the source filed them. How the source made its calls: active means hit-call score of the fitted dose curve at least 0.9, where 1 is the maximum; inactive means score below 0.9.
# Experiments:
# [1] = BSK_hDFCGF_SRB: Viability Assessment in the BioMAP Diversity Plus: hDFCGF Assay (AID 2283061); settings: primary human foreskin fibroblasts;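 further: cells exposed to compound for 24 h before the read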
# In short: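 SRB-based viability read on primary human skin fibroblasts at 24 h: TCA fixation, 0.1% dye, 560 nm. Gain or loss of signal is fitted against the DMSO negative control.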
# [2] = read-out: TIMP metallopeptidase inhibitor 1 (TIMP1), TIMP1 (gene 7076); assay: BSK_hDFCGF_TIMP1: BioMAP Diversity Plus: hDFCGF Assay for TIMP metallopeptidase inhibitor 1 (TIMP1) Biomarker Activity (AID 2283062); settings: primary human foreskin fibroblasts; actives raise or lower the signal
# In short: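 Bidirectional curve fitting against DMSO baseline yielded this endpoint, based on ELISA detection of TIMP-1 in primary human foreskin fibroblasts exposed to compound for 24 h.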
# [3] = read-out: Monokine induced gamma interferon (MIG), CXCL9 (gene 4283); assay: BSK_hDFCGF_MIG: BioMAP Diversity Plus: hDFCGF Assay for Monokine induced gamma interferon (MIG) Biomarker Activity (AID 2283063); settings: primary human foreskin fibroblasts; actives raise or lower the signal
# In short: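 Endpoint derived by bidirectional fitting relative to DMSO; MIG quantified via ELISA in primary human foreskin fibroblasts harvested 24 h after dosing.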
# [4] = read-out: Matrix Metallopeptidase 1 (MMP1), MMP1 (gene 4312); assay: BSK_hDFCGF_MMP1: BioMAP Diversity Plus: hDFCGF Assay for Matrix Metallopeptidase 1 (MMP1) Biomarker Activity (AID 2283064); settings: primary human foreskin fibroblasts; actives raise or lower the signal
# In short: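 Primary human foreskin fibroblasts exposed to chemicals for 24 h; MMP1 measured by ELISA. Cytotoxicity tracked by SRB staining in parallel cultures; bidirectional fit relative to DMSO.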
# [5] = read-out: Vascular cell adhesion molecule 1 (VCAM1), VCAM1 (gene 7412); assay: BSK_hDFCGF_VCAM1: BioMAP Diversity Plus: hDFCGF Assay for Vascular cell adhesion molecule 1 (VCAM1) Biomarker Activity (AID 2283065); settings: primary human foreskin fibroblasts; actives raise or lower the signal;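 on AC50: VCAM-1 protein level quantified by ELISA after 24 h chemical exposure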
# In short: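 Measured after 24 h chemical treatment of primary human skin fibroblasts, VCAM-1 was detected by ELISA and concentration-response analysed in both directions versus DMSO vehicle.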
# [6] = read-out: Plasminogen activator inhibitor-1 (PAI1), SERPINE1 (gene 5054); assay: BSK_hDFCGF_PAI1: BioMAP Diversity Plus: hDFCGF Assay for Plasminogen activator inhibitor-1 (PAI1) Biomarker Activity (AID 2283066); settings: primary human foreskin fibroblasts; actives raise or lower the signal
# In short: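 PAI-1 levels, determined by ELISA, served as the endpoint in human foreskin fibroblast cultures exposed to compound for 24 h, with DMSO as baseline.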
# [7] = read-out: Intercellular Adhesion Molecule 1 (ICAM1), ICAM1 (gene 3383); assay: BSK_KF3CT_ICAM1: BioMAP Diversity Plus: KF3CT Assay for Intercellular Adhesion Molecule 1 (ICAM1) Biomarker Activity (AID 2283067); settings: primary human keratinocytes with fibroblasts; actives raise or lower the signal
# In short: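 Bidirectional curve fitting against a DMSO baseline was applied to ICAM-1 ELISA signal from primary human skin co-cultures harvested 24 h after treatment, with SRB staining of parallel wells for overt cytotoxicity.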
# [8] = read-out: Interferon-gamma inducible Protein 10 (IP10), CXCL10 (gene 3627); assay: BSK_KF3CT_IP10: BioMAP Diversity Plus: KF3CT Assay for Interferon-gamma inducible Protein 10 (IP10) Biomarker Activity (AID 2283068); settings: primary human keratinocytes with fibroblasts; actives raise or lower the signal
# In short: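 In a primary skin co-culture of keratinocytes and fibroblasts, IP-10 is quantified by ELISA at 24 h after dosing. SRB staining of parallel wells monitors overt toxicity. Curves are fitted both directions against DMSO.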
# [9] = BSK_KF3CT_SRB: Viability Assessment in the BioMAP Diversity Plus: KF3CT Assay (AID 2283069); settings: primary human keratinocytes with fibroblasts;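 further: total protein by sulforhodamine B staining as a cytotoxicity measure; read 24 h after compound addition; fitted for both signal gain and loss against DMSO baseline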
# In short: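 Human keratinocyte and foreskin fibroblast co-culture exposed to chemical for 24 h. Total protein measured in parallel cultures by 0.1% sulforhodamine B staining after 10% TCA fixation, read at 560 nm; bidirectional fit relative to DMSO.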
# [10] = read-out: Interleukin-1 alpha (IL1a), IL1A (gene 3552); assay: BSK_KF3CT_IL1a: BioMAP Diversity Plus: KF3CT Assay for Interleukin-1 alpha (IL1a) Biomarker Activity (AID 2283070); settings: primary human keratinocytes with fibroblasts; actives raise or lower the signal
# In short: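 Primary human keratinocyte plus foreskin fibroblast co-culture, dosed and measured at 24 h in 96-well plates. IL-1a level quantified by ELISA; bidirectional fit relative to DMSO.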
# [11] = read-out: TIMP metallopeptidase inhibitor 2 (TIMP2), TIMP2 (gene 7077); assay: BSK_KF3CT_TIMP2: BioMAP Diversity Plus: KF3CT Assay for TIMP metallopeptidase inhibitor 2 (TIMP2) Biomarker Activity (AID 2283071); settings: primary human keratinocytes with fibroblasts; actives raise or lower the signal
# In short: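 Keratinocyte–fibroblast co-culture, 24 h exposure; TIMP-2 ELISA, DMSO-normalised bidirectional fit. Parallel SRB (0.1%, TCA-fixed, 560 nm) total-protein staining gauges cytotoxicity.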
# [12] = read-out: C-C motif chemokine 2 (Homo sapiens) (UniProt P13500); assay: BSK_KF3CT_MCP1: BioMAP Diversity Plus: KF3CT Assay for Monocyte Chemoattractant Protein 1 (MCP1/CCL2) Biomarker Activity (AID 2283073); settings: primary human keratinocytes with fibroblasts; actives raise or lower the signal
# In short: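 Biomarker MCP-1 is measured by ELISA in primary human keratinocytes co-cultured with foreskin fibroblasts, 24 h after chemical treatment; DMSO serves as the negative control and activity baseline.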
# [13] = read-out: Matrix Metallopeptidase 9 (MMP9), MMP9 (gene 4318); assay: BSK_KF3CT_MMP9: BioMAP Diversity Plus: KF3CT Assay for Matrix Metallopeptidase 9 (MMP9) Biomarker Activity (AID 2283074); settings: primary human keratinocytes with fibroblasts; actives raise or lower the signal;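 on AC50: MMP9 protein level quantified by ELISA in the co-culture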
# In short: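 Human keratinocyte and foreskin fibroblast co-culture exposed to chemicals for 24 h; MMP9 biomarker measured by ELISA, bidirectional fitting relative to DMSO; cytotoxicity tracked by SRB total protein staining in parallel cultures.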
# [14] = read-out: urokinase plasminogen activator (uPA), PLAU (gene 5328); assay: BSK_KF3CT_uPA: BioMAP Diversity Plus: KF3CT Assay for urokinase plasminogen activator (uPA) Biomarker Activity (AID 2283075); settings: primary human keratinocytes with fibroblasts; actives raise or lower the signal
# In short: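 Primary human keratinocyte/foreskin fibroblast co-culture exposed to chemical; uPA measured by ELISA at 24 h. Bidirectional fit versus DMSO, with parallel SRB total-protein staining for cytotoxicity.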
# [15] = read-out: CD40, CD40 (gene 958); assay: BSK_LPS_CD40: BioMAP Diversity Plus: LPS Assay for CD40 Biomarker Activity (AID 2283076); settings: primary human HUVEC with PBMC; actives raise or lower the signal
# In short: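 Using a multiplexed primary human co-culture (umbilical vein endothelium plus PBMC), CD40 was read by ELISA 24 h after dosing, with cytotoxicity tracked by sulforhodamine B staining of parallel cultures and activity fitted bidirectionally versus DMSO.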
# [16] = read-out: E-selectin (Homo sapiens) (UniProt P16581); assay: BSK_LPS_Eselectin: BioMAP Diversity Plus: LPS Assay for Eselectin Biomarker Activity (AID 2283077); settings: primary human HUVEC with PBMC; actives raise or lower the signal
# In short: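 Dose chemical onto LPS-driven HUVEC/PBMC co-culture; after 24 h, run ELISA for E-selectin; fit up- and down-going responses relative to DMSO control.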
# [17] = read-out: Interleukin-8 (IL8), CXCL8 (gene 3576); assay: BSK_LPS_IL8: BioMAP Diversity Plus: LPS Assay for Interleukin-8 (IL8) Biomarker Activity (AID 2283078); settings: primary human HUVEC with PBMC; actives raise or lower the signal
# In short: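 In this LPS system, chemical-treated human umbilical vein endothelium/PBMC co-cultures were harvested at 24 h for IL-8 ELISA.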
# [18] = BSK_LPS_SRB: Viability Assessment in the BioMAP Diversity Plus: LPS Assay (AID 2283079); settings: primary human HUVEC with PBMC;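 further: total protein by sulforhodamine B absorbance as a cytotoxicity measure; measured one day after compound addition; fitted in both directions against DMSO so loss or gain of signal counts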
# In short: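 Cytotoxicity endpoint in human endothelial–PBMC co-culture: 24 h exposure, then SRB (0.1%) staining, 560 nm read.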
# [19] = read-out: Interleukin-1 alpha (IL1a), IL1A (gene 3552); assay: BSK_LPS_IL1a: BioMAP Diversity Plus: LPS Assay for Interleukin-1 alpha (IL1a) Biomarker Activity (AID 2283080); settings: primary human HUVEC with PBMC; actives raise or lower the signal
# In short: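 Primary human HUVEC and PBMC co-culture stimulated with LPS is dosed and harvested at 24 h. Both increases and decreases in ELISA-measured IL-1a are scored relative to DMSO.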
# [20] = read-out: Transforming growth factor beta 1 (TGFb1), TGFB1 (gene 7040); assay: BSK_KF3CT_TGFb1: BioMAP Diversity Plus: KF3CT Assay for Transforming growth factor beta 1 (TGFb1) Biomarker Activity (AID 2283072); settings: primary human keratinocytes with fibroblasts; actives raise or lower the signal
# In short: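 Signal changes in either direction, relative to DMSO, define activity here. TGF-b1 is read by ELISA from a human keratinocyte-fibroblast co-culture 24 h post-dose.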
# E-selectin (Homo sapiens), sequence (P16581 whole entry, looked up): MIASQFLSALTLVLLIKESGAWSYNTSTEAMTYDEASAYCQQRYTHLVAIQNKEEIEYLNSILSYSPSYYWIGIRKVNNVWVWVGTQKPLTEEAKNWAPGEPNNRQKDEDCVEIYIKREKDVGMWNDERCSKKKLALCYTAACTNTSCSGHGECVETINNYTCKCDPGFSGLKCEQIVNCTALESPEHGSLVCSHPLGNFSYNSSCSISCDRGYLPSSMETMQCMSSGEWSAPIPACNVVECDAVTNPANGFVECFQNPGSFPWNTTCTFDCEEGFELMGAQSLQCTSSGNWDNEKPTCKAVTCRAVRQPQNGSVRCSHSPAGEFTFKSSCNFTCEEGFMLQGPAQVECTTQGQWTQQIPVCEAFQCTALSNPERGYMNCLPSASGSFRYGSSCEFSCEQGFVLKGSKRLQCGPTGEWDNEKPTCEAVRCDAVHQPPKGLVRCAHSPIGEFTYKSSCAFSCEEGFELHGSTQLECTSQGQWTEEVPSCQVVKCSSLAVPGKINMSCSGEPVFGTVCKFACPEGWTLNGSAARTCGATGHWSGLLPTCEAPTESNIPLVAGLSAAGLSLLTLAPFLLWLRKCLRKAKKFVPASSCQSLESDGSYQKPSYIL
structure (smiles),measurement,setting,value
O=C(O)Cc1cc(I)c(Oc2cc(I)c(O)c(I)c2)c(I)c1,AC50,[1],12.2 µM (active)
same,outcome,[2],inactive
same,AC50,[3],10.7 µM (active)
same,AC50,[4],8.58 µM (active)
same,AC50,[5],8.85 µM (active)
same,AC50,[6],8.1 µM (active)
same,AC50,[7],16.7 µM (active)
same,AC50,[8],4.59 µM (active)
same,AC50,[9],10.1 µM (active)
same,AC50,[10],18.7 µM (active)
same,AC50,[11],13.4 µM (active)
same,AC50,[12],11 µM (active)
same,AC50,[13],8.62 µM (active)
same,AC50,[14],18.8 µM (active)
same,AC50,[15],14.7 µM (active)
same,outcome,[16],inactive
same,AC50,[17],20.5 µM (active)
same,outcome,[18],inactive
same,AC50,[19],21.2 µM (active)
NC(=O)N1C(=O)C(C(=O)c2cc(Cl)cs2)c2cc(F)c(Cl)cc21 (configuration not stated),AC50,[1],5.47 µM (active)
same,AC50,[2],5.17 µM (active)
same,AC50,[3],12.7 µM (active)
same,AC50,[4],10.3 µM (active)
same,AC50,[5],5.54 µM (active)
same,AC50,[6],1.71 µM (active)
same,AC50,[7],12.4 µM (active)
same,AC50,[8],8.07 µM (active)
same,AC50,[9],6.16 µM (active)
same,AC50,[10],12.9 µM (active)
same,AC50,[11],11.2 µM (active)
same,outcome,[12],inactive
same,AC50,[13],4.33 µM (active)
same,AC50,[14],12.5 µM (active)
same,AC50,[15],17.7 µM (active)
same,AC50,[16],1.47 µM (active)
same,outcome,[17],inactive
same,AC50,[18],20 µM (active)
same,AC50,[19],20 µM (active)
OCCC(F)(F)C(F)(F)C(F)(F)C(F)(F)C(F)(F)C(F)(F)C(F)(F)C(F)(F)F,AC50,[1],13.8 µM (active) and 15.5 µM (active)
same,outcome,[1],inactive
same,AC50,[2],16.3 µM (active) and 14.6 µM (active)
same,outcome,[2],inactive
same,AC50,[3],18 µM (active) and 17.8 µM (active)
same,outcome,[3],inactive
same,AC50,[4],17.9 µM (active) and 17 µM (active)
same,outcome,[4],inactive
same,AC50,[5],16.1 µM (active) and 12.8 µM (active)
same,outcome,[5],inactive
same,AC50,[6],12.8 µM (active)
same,outcome,[6],inactive
same,AC50,[7],23.2 µM (active) and 20 µM (active)
same,outcome,[7],inactive
same,AC50,[8],15.7 µM (active)
same,outcome,[8],inactive
same,AC50,[9],18.1 µM (active) and 14.5 µM (active)
same,outcome,[9],inactive
same,AC50,[10],17.3 µM (active) and 9.96 µM (active)
same,outcome,[10],inactive
same,AC50,[11],19.9 µM (active) and 14.6 µM (active)
same,outcome,[11],inactive
same,outcome,[20],inactive
same,AC50,[12],20.1 µM (active) and 18 µM (active)
same,outcome,[12],inactive
same,AC50,[13],13.6 µM (active) and 12.2 µM (active)
same,outcome,[13],inactive
same,AC50,[14],17.1 µM (active) and 19.1 µM (active)
same,outcome,[14],inactive
same,AC50,[15],30.6 µM (active) and 29.1 µM (active)
same,outcome,[15],inactive
same,AC50,[16],40 µM (active) and 30 µM (active)
same,outcome,[16],inactive
same,AC50,[17],30 µM (active)
same,outcome,[17],inactive
same,AC50,[18],15.8 µM (active) and 17.4 µM (active)
same,outcome,[18],inactive
same,AC50,[19],18.7 µM (active) and 23.8 µM (active)
same,outcome,[19],inactive
COCC(C)O (configuration not stated),outcome,[1],inactive
same,outcome,[2],inactive
same,outcome,[3],inactive
same,outcome,[4],inactive
same,outcome,[5],inactive
same,outcome,[6],inactive
same,outcome,[7],inactive
same,outcome,[8],inactive
same,outcome,[9],inactive
same,outcome,[10],inactive
same,outcome,[11],inactive
same,outcome,[20],inactive
same,outcome,[12],inactive
same,outcome,[13],inactive
same,outcome,[14],inactive
same,outcome,[15],inactive
same,outcome,[16],inactive
same,outcome,[17],inactive
same,outcome,[18],inactive
same,outcome,[19],inactive
CCCCCCCCC(=O)O,outcome,[1],inactive
same,outcome,[2],inactive
same,outcome,[3],inactive
same,outcome,[4],inactive
same,outcome,[5],inactive
same,outcome,[6],inactive
same,outcome,[7],inactive
same,outcome,[8],inactive
same,outcome,[9],inactive
same,outcome,[10],inactive
same,outcome,[11],inactive
same,outcome,[20],inactive
same,outcome,[12],inactive
same,outcome,[13],inactive
same,outcome,[14],inactive
same,outcome,[15],inactive
same,outcome,[16],inactive
same,outcome,[17],inactive
same,outcome,[18],inactive
same,outcome,[19],inactive
